From PubChem BioAssay (NCI) come the findings set out here.

About 83,000 compounds went through this panel and 20% of them were active in at least one assay; those are over-represented in the sample as a whole.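 The test compound was applied at a single concentration to cells in 96-well plates for 48 hours, and percent growth was recorded.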 Unmarked numbers belong to inactive results. Activity calls are given as the source filed them. How the source made its calls: active means growth percent below 10; inactive means the rest.

Some test systems named below: NCI-H23 lung; NCI-H226 lung; HOP-62 NSCLC; NCI-H460 lung; HOP-92 NSCLC; NCI-H522 lung; A549/ATCC NSCLC; 786-0 renal; COLO 205 colon; DU-145 prostate; K-562 leukemia; MALME-3M melanoma; MDA-MB-231 breast; RXF 393 renal; SF-268 CNS; SF-295 CNS; SF-539 CNS; UACC-257 melanoma; M14 melanoma; NCI-H322M lung.
What all share (test): NCI-60 one-dose screen, 48 h (100 = growth as untreated, 0 = no growth, -100 = all killed)
Common to all, as to settings: 10 µM unless noted

Regarding `O=C1CN(CCN2CC(=O)N(Cc3ccccc3)C(=O)C2)CC(=O)N1Cc1ccccc1`, the growth in the test with NCI-H23 lung was 97.7%; with NCI-H226 lung, 107%; with HOP-62 NSCLC, 91.2%; with NCI-H460 lung, 100%; in the test with HOP-92 NSCLC, 85%; with NCI-H522 lung, 98.8%. Further, the growth in the test on A549/ATCC NSCLC was 102%; in the test with 786-0 renal it was 110%; in the test on COLO 205 colon, 109%; in the test on DU-145 prostate, 117%; in the test on K-562 leukemia, 107%; in the test with MALME-3M melanoma, 103%. In addition, the growth in the test with MDA-MB-231 breast is 102%; in the test on RXF 393 renal it was 108%; with SF-268 CNS, 103%; in the test with SF-295 CNS, 109%; in the test with SF-539 CNS, 115%; in the test on UACC-257 melanoma, 98.4%. The growth in the test on M14 melanoma is 109%.
As for `COc1ccc(N2C(=O)C(Oc3ccccc3)C2c2ccc(C)cc2)cc1` (configuration not stated), the growth is 91% in the test on NCI-H23 lung; 114% in the test with NCI-H226 lung; 104% with HOP-62 NSCLC; 103% in the test on NCI-H460 lung; 66.8% with HOP-92 NSCLC; 94.2% in the test on NCI-H522 lung. Also, the growth was 90.5% in the test with A549/ATCC NSCLC; 98.5% with 786-0 renal; 107% in the test with COLO 205 colon; 113% in the test with DU-145 prostate; 95.1% with K-562 leukemia; 93.4% in the test on MALME-3M melanoma. Also, the growth in the test with MDA-MB-231 breast was 101%; in the test on RXF 393 renal, 126%; with SF-268 CNS it was 102%; in the test on SF-295 CNS, 89.6%; in the test with SF-539 CNS, 98.6%; in the test with UACC-257 melanoma it was 95.3%. Also, in the test on M14 melanoma, the growth is 93.1%.
On to `COc1nc2ccc(C)cc2cc1-c1nc2c(cnn2-c2ccc(Br)cc2)c(=O)[nH]1`, for which the growth in the test with NCI-H23 lung was 44.9%; in the test on NCI-H226 lung it was 57.5%; in the test with HOP-62 NSCLC, 45.5%; with NCI-H460 lung, 27.1%; in the test with HOP-92 NSCLC it was 51.6%; in the test on NCI-H522 lung, 3.48% (active). Further, the growth with A549/ATCC NSCLC is 57.7%; with 786-0 renal it was 41.5%; in the test with COLO 205 colon, 74.2%; in the test with DU-145 prostate, 53.4%; in the test with K-562 leukemia, 16%; in the test with MALME-3M melanoma it was 73%. In addition, the growth was 76.1% with MDA-MB-231 breast; 15.9% with RXF 393 renal; 49.6% in the test on SF-268 CNS; 26.7% in the test with SF-295 CNS; 12.1% with SF-539 CNS; 47.4% in the test with UACC-257 melanoma. For the same compound, the growth with M14 melanoma is 27.7%.
On to `Cc1c(C(=O)NCCCc2ccccc2)sc2ncc(-c3ccc(Br)cc3)n12`, for which the growth with NCI-H23 lung was 91.7%; in the test with NCI-H226 lung it was 102%; in the test on HOP-62 NSCLC it was 99.3%; in the test on NCI-H460 lung, 107%; in the test on HOP-92 NSCLC, 113%; with NCI-H522 lung, 98.5%. Further, the growth in the test with A549/ATCC NSCLC is 108%; in the test with 786-0 renal it was 100%; in the test on COLO 205 colon, 113%; in the test with DU-145 prostate, 104%; in the test on K-562 leukemia it was 101%; in the test on MALME-3M melanoma it was 101%. Besides, the growth in the test with MDA-MB-231 breast was 99.4%; in the test with RXF 393 renal, 109%; in the test with SF-268 CNS, 98.9%; in the test on SF-295 CNS it was 112%; with SF-539 CNS, 103%; with UACC-257 melanoma, 109%. Also, in the test on M14 melanoma, the growth was 100%.
As for `COc1cc(CCC[P+](c2ccccc2)(c2ccccc2)c2ccccc2)c(OC)c(OC)c1OC`, the growth with NCI-H23 lung was 77.9%; in the test on NCI-H322M lung it was 83.3%; in the test with HOP-62 NSCLC it was 82.1%; with NCI-H460 lung, 82.2%; with HOP-92 NSCLC, 61.8%; in the test with NCI-H522 lung it was 71.9%. Further, the growth is 78.2% in the test on A549/ATCC NSCLC; 75.3% with 786-0 renal; 105% with COLO 205 colon; 79.6% in the test with DU-145 prostate; 39.8% in the test with K-562 leukemia; 53.7% in the test on MALME-3M melanoma. Besides, the growth in the test with MDA-MB-231 breast is 61.5%; in the test with RXF 393 renal, 54.2%; in the test with SF-268 CNS, 64.7%; in the test on SF-295 CNS it was 82.5%; with SF-539 CNS, 57.7%; with UACC-257 melanoma, 60.7%. Further, the growth with M14 melanoma was 62%.
`COc1cccc(OC)c1C(=O)N[C@@H]1C(=O)N2[C@@H]1SC(C)(C)[C@@H]2C(=O)O`: the growth was 103% in the test with NCI-H23 lung; 107% in the test on NCI-H226 lung; 103% with HOP-62 NSCLC; 112% with NCI-H460 lung; 44.9% in the test on HOP-92 NSCLC; 88.7% with NCI-H522 lung. In addition, the growth was 105% in the test with A549/ATCC NSCLC; 95.6% with 786-0 renal; 107% in the test with COLO 205 colon; 115% with DU-145 prostate; 110% in the test with K-562 leukemia; 93.9% with MALME-3M melanoma. Moreover, the growth in the test on MDA-MB-231 breast is 102%; in the test with RXF 393 renal it was 125%; in the test with SF-268 CNS it was 109%; in the test on SF-295 CNS, 105%; in the test with SF-539 CNS, 108%; with UACC-257 melanoma it was 103%. Also, in the test on M14 melanoma, the growth is 97.9%.
Regarding `CCN1C(=O)N(CC)C2Nn3c(s/c(=C4\C(=O)N(CC(C)C)c5ccccc54)c3=O)=NC21` (configuration not stated), the growth with NCI-H23 lung was 43%; in the test on NCI-H226 lung, 84.1%; in the test with HOP-62 NSCLC, 55.2%; in the test with NCI-H460 lung it was 24.5%; with HOP-92 NSCLC, 81.2%; in the test with NCI-H522 lung, 15.9%. The growth with A549/ATCC NSCLC was 44.6%; in the test with 786-0 renal, 35.3%; in the test with COLO 205 colon, 4.64% (active); in the test on DU-145 prostate it was 34.5%; in the test on K-562 leukemia, 15.6%; with MALME-3M melanoma, 70%. Further, the growth in the test on MDA-MB-231 breast was 19.6%; in the test with RXF 393 renal, -3.71% (active); in the test with SF-268 CNS it was 66.1%; with SF-295 CNS it was 42.4%; in the test with SF-539 CNS it was 7.6% (active); in the test with UACC-257 melanoma, 87.5%. Besides, the growth in the test with M14 melanoma was 18.9%.
Regarding `Nc1cc2c(cc1Br)-c1cc(Cl)ccc1C2=O`, the growth in the test with NCI-H23 lung is 97.1%; in the test on NCI-H226 lung, 81.1%; in the test on HOP-62 NSCLC, 99.1%; in the test with NCI-H460 lung, 100%; in the test on HOP-92 NSCLC it was 87.6%; with NCI-H522 lung it was 96.1%. Further, the growth with A549/ATCC NSCLC is 96.7%; in the test on 786-0 renal, 98.6%; in the test on COLO 205 colon, 87.3%; with DU-145 prostate, 107%; with K-562 leukemia, 93.2%; in the test with MALME-3M melanoma it was 107%. For the same compound, the growth in the test with MDA-MB-231 breast was 79.8%; with RXF 393 renal, 101%; in the test with SF-268 CNS, 90.6%; in the test on SF-295 CNS it was 106%; in the test on SF-539 CNS, 99.2%; with UACC-257 melanoma, 103%. In addition, in the test on M14 melanoma, the growth was 105%.
